Structures can show the parent of a compound that is named as a salt.
How the values were obtained:
Details in all cases: 20 µM
[1] = tested on: Salmonella enterica typhimurium; assay: growth AUC normalised to DMSO control (fraction of control); higher = less growth inhibition, active = hit call of the paper
In short: (§1)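 Pathogens were passaged twice under anaerobic conditions, then inoculated into pre-reduced mGAM plates at a starting OD578 of 0.01, with compound at 20 μM and 1% DMSO, and sealed with breathable membranes. For Haemophilus parainfluenzae, the medium was supplemented with hemin and NAD. OD578 was read every hour for 24 h in three biological replicates. Growth-curve AUC was calculated by the trapezoidal rule up to the exponential-to-stationary transition and normalised to DMSO controls on the same plate.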

Shigella flexneri = assay: as above
In short: as §1

Vibrio cholerae = assay: as above
In short: as §1

[2] = tested on: Yersinia pseudotuberculosis; assay: as above
In short: as §1

P. vulgatus RND KO = assay: growth AUC normalised to DMSO control (median) (fraction of control); higher = less growth inhibition, active = hit call of the paper
In short: (§2)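 For normalised area under the curve, growth curves were truncated at entry into stationary phase, integrated by the trapezoidal rule and divided against vehicle wells on the same plate. The curves came from strains passaged twice overnight without oxygen and then grown in mGAM in 96-well plates at a starting OD578 of 0.01. Each well held an approved-drug library compound at 20 μM with 1% DMSO, and OD578 was read hourly for 24 h in an anaerobic incubator. Values are medians of three biological replicates.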

P. vulgatus WT = assay: as above
In short: as §2

[3] = tested on: S. enterica typhimurium WT; assay: as above
In short: as §2

[4] = tested on: S. enterica typhimurium tolC KO; assay: as above
In short: as §2

Measured: growth AUC normalised to DMSO control
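Wherever growth AUC normalised to DMSO control (median) is given: active when median AUC fell below 0.1.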

CC(=O)O[C@H]1C[C@@H]2CC[C@@H]3[C@H](CC[C@@]4(C)[C@H]3C[C@H]([N+]3(C)CCCCC3)[C@@H]4OC(C)=O)[C@@]2(C)C[C@@H]1N1CCCCC1 [Vecuronium bromide]
inactive: [1] 1.01 | Shigella flexneri 0.979 | Vibrio cholerae 1.01 | [2] 1.02 | P. vulgatus RND KO 0.955 | P. vulgatus WT 0.998 | [3] 1 | [4] 1

CN(C)CCOC(c1ccccc1)c1ccccc1.Cn1c(=O)c2[nH]c(Cl)nc2n(C)c1=O [Dimenhydrinate]
inactive: [1] 0.975 | Shigella flexneri 0.984 | Vibrio cholerae 0.933 | [2] 0.982 | P. vulgatus RND KO 1.01 | P. vulgatus WT 1 | [3] 0.988 | [4] 0.983

O=C(O)c1cccnc1Nc1cccc(C(F)(F)F)c1 [Niflumic acid]
inactive: [1] 0.989 | Shigella flexneri 0.998 | Vibrio cholerae 0.897 | [2] 1.01 | P. vulgatus RND KO 0.907 | P. vulgatus WT 0.936 | [3] 1 | [4] 0.961

Clc1ccc(Nc2nnc(Cc3ccncc3)c3ccccc23)cc1 [Vatalanib]
inactive: [1] 1.01 | Shigella flexneri 1.05 | Vibrio cholerae 1.01 | [2] 1.02 | P. vulgatus RND KO 0.98 | P. vulgatus WT 0.992 | [3] 1.01 | [4] 0.966

Cc1ncc([N+](=O)[O-])n1CC(C)O (stereo not given) [Secnidazole]
inactive: [1] 0.996 | Shigella flexneri 0.953 | Vibrio cholerae 0.99 | [2] 1 | [3] 1.01 | [4] 1
active: P. vulgatus RND KO 0.0215 | P. vulgatus WT 0.0204

CC(C)Cn1cnc2c(N)nc3ccccc3c21 [Imiquimod]
inactive: [1] 1.02 | Shigella flexneri 1.05 | Vibrio cholerae 1.06 | [2] 1.01 | P. vulgatus RND KO 0.986 | P. vulgatus WT 0.951 | [3] 0.997 | [4] 0.994

CS(=O)(=O)OCCCCOS(C)(=O)=O [Busulfan]
inactive: [1] 1.01 | Shigella flexneri 1.04 | Vibrio cholerae 1.07 | [2] 1.03 | P. vulgatus RND KO 1.02 | P. vulgatus WT 0.994 | [3] 1.01 | [4] 1.01

CC(=O)O[C@]1(C(C)=O)CC[C@H]2[C@@H]3C=C(Cl)C4=CC(=O)[C@@H]5C[C@@H]5[C@]4(C)[C@H]3CC[C@@]21C [Cyproterone acetate]
inactive: [1] 1 | Shigella flexneri 1.01 | Vibrio cholerae 1 | [2] 0.994 | P. vulgatus RND KO 0.896 | P. vulgatus WT 0.907 | [3] 1 | [4] 0.953

CC(=O)OCC(=O)[C@@]12OC3(CCCC3)O[C@@H]1C[C@H]1[C@@H]3CCC4=CC(=O)C=C[C@]4(C)[C@@]3(F)[C@@H](O)C[C@@]12C [Amcinonide]
inactive: [1] 1.01 | Shigella flexneri 1.02 | Vibrio cholerae 1.04 | [2] 1.04 | P. vulgatus RND KO 0.993 | P. vulgatus WT 0.991 | [3] 1.01 | [4] 0.988

COc1ccccc1OCCNCC(O)COc1cccc2[nH]c3ccccc3c12 (stereo not given) [Carvedilol]
inactive: [1] 1.02 | Shigella flexneri 1 | Vibrio cholerae 0.994 | [2] 0.997 | P. vulgatus RND KO 0.995 | P. vulgatus WT 0.989 | [3] 0.994 | [4] 0.944

CC(C(O)c1ccc(O)cc1)N1CCC(Cc2ccccc2)CC1 (stereo not given) [Ifenprodil tartrate]
inactive: [1] 1 | Shigella flexneri 1.05 | Vibrio cholerae 1.03 | [2] 1 | P. vulgatus RND KO 1.03 | P. vulgatus WT 1.02 | [3] 1.01 | [4] 1

C[C@@H]1C[C@H]2[C@@H]3C[C@H](F)C4=CC(=O)C=C[C@]4(C)[C@@]3(Cl)[C@@H](O)C[C@]2(C)[C@H]1C(=O)COC(=O)C(C)(C)C [Clocortolone pivalate]
inactive: [1] 1.03 | Shigella flexneri 1.06 | Vibrio cholerae 1.12 | [2] 1.05 | [3] 1.01 | [4] 1.04
active: P. vulgatus RND KO 0.0165 | P. vulgatus WT 0.0896

CN1CCC(=C2c3ccccc3C=Cc3ccccc32)CC1 [Cyproheptadine hydrochloride]
inactive: [1] 0.998 | Shigella flexneri 1 | Vibrio cholerae 0.91 | [2] 1 | P. vulgatus RND KO 0.97 | P. vulgatus WT 0.976 | [3] 1.01 | [4] 0.969

CC(C)(C)C(=O)OCOC(=O)[C@@H]1N2C(=O)[C@@H](/N=C/N3CCCCCC3)[C@H]2SC1(C)C [Pivmecillinam hydrochloride]
active: [1] 0.0179 | Shigella flexneri 0.0752 | [2] 0.0551
inactive: Vibrio cholerae 0.956 | P. vulgatus RND KO 1.01 | P. vulgatus WT 1.03 | [3] 0.158 | [4] 0.145

CC(CCc1ccccc1)NCC(O)c1ccc(O)c(C(N)=O)c1 (stereo not given) [Labetalol hydrochloride]
inactive: [1] 0.969 | Shigella flexneri 0.945 | Vibrio cholerae 0.972 | [2] 0.988 | P. vulgatus RND KO 1 | P. vulgatus WT 0.988 | [3] 0.99 | [4] 0.986

COc1ccc2[nH]c([S+]([O-])Cc3ncc(C)c(OC)c3C)nc2n1 (stereo not given) [Tenatoprazole]
inactive: [1] 0.988 | Shigella flexneri 1 | Vibrio cholerae 0.894 | [2] 0.998 | P. vulgatus RND KO 1.03 | P. vulgatus WT 1.06 | [3] 1 | [4] 0.963

OCCN1CCN(CC/C=C2/c3ccccc3Sc3ccc(Cl)cc32)CC1 [Zuclopenthixol dihydrochloride]
inactive: [1] 0.996 | Shigella flexneri 0.972 | Vibrio cholerae 0.946 | [2] 0.998 | P. vulgatus RND KO 0.928 | P. vulgatus WT 0.962 | [3] 0.992 | [4] 0.887

O=C(OCC(O)CO)c1ccccc1Nc1ccnc2cc(Cl)ccc12 (stereo not given) [Glafenine hydrochloride]
inactive: [1] 0.981 | Shigella flexneri 0.938 | Vibrio cholerae 0.88 | [2] 0.941 | P. vulgatus RND KO 1.01 | P. vulgatus WT 0.995 | [3] 0.997 | [4] 0.935

CO[C@@]1(NC(=O)CSCC#N)C(=O)N2C(C(=O)O)=C(CSc3nnnn3C)CS[C@@H]21 [Cefmetazole sodium salt]
active: [1] 0.00445 | Shigella flexneri 0.0256 | Vibrio cholerae 0.337 | [2] 0.139 | P. vulgatus RND KO 0.0391 | P. vulgatus WT 0.03 | [3] 0.00692 | [4] 0.00805

CCOc1nc2cccc(C(=O)O)c2n1Cc1ccc(-c2ccccc2-c2nnn[nH]2)cc1 [Candesartan]
inactive: [1] 1.01 | Shigella flexneri 1.02 | Vibrio cholerae 1.04 | [2] 1.01 | P. vulgatus RND KO 1.01 | P. vulgatus WT 1 | [3] 1.01 | [4] 0.987

C#C[C@]1(OC(C)=O)CC[C@H]2[C@@H]3CCC4=CC(=NO)CC[C@@H]4[C@H]3CC[C@@]21CC (mixture of isomers) [Norgestimate]
inactive: [1] 0.995 | Shigella flexneri 0.971 | Vibrio cholerae 0.984 | [2] 0.988 | P. vulgatus RND KO 0.836 | P. vulgatus WT 0.88 | [3] 0.999 | [4] 0.955

CN1CCc2c(c3ccccc3n2Cc2ccccc2)C1 [Mebhydroline 1,5-naphtalenedisulfonate]
inactive: [1] 0.985 | Shigella flexneri 0.96 | Vibrio cholerae 0.922 | [2] 0.702 | P. vulgatus RND KO 0.948 | P. vulgatus WT 0.971 | [3] 0.979 | [4] 0.977

CN1CCC(OC(c2ccccc2)c2ccccc2)CC1 [Diphenylpyraline hydrochloride]
inactive: [1] 0.988 | Shigella flexneri 0.996 | Vibrio cholerae 0.962 | [2] 0.987 | P. vulgatus RND KO 0.994 | P. vulgatus WT 1 | [3] 0.987 | [4] 0.983

Clc1ccc(CCC(Cn2ccnc2)Sc2c(Cl)cccc2Cl)cc1 (stereo not given) [Butoconazole nitrate]
inactive: [1] 1 | Shigella flexneri 1.01 | Vibrio cholerae 0.98 | [2] 0.745 | P. vulgatus RND KO 0.998 | P. vulgatus WT 1 | [3] 1.01 | [4] 0.999

C=CC1=C(C(=O)O)N2C(=O)[C@@H](NC(=O)/C(=N\O)c3csc(N)n3)[C@H]2SC1 [Cefdinir]
active: [1] 0.00595 | Shigella flexneri 0.00663 | Vibrio cholerae 0.0728 | [2] 0.023 | P. vulgatus RND KO 0.0139 | P. vulgatus WT 0.0141 | [3] 0.0086 | [4] 0.00501

Cc1cc2c(cc1S(N)(=O)=O)S(=O)(=O)CCC2 [Meticrane]
inactive: [1] 1.01 | Shigella flexneri 0.996 | Vibrio cholerae 1.01 | [2] 1.01 | P. vulgatus RND KO 1.03 | P. vulgatus WT 1.01 | [3] 1.02 | [4] 1.01

CC[N+](CC)(CC)CCC(O)(c1ccccc1)C1CCCCC1 (stereo not given) [Tridihexethyl chloride]
inactive: [1] 1 | Shigella flexneri 1.03 | Vibrio cholerae 1.05 | [2] 1 | P. vulgatus RND KO 1.06 | P. vulgatus WT 1.07 | [3] 1.02 | [4] 0.686

NCc1ccc(S(N)(=O)=O)cc1 [Mafenide hydrochloride]
inactive: [1] 1 | Shigella flexneri 0.998 | Vibrio cholerae 1.03 | [2] 0.969 | P. vulgatus RND KO 0.963 | P. vulgatus WT 0.815 | [3] 1.01 | [4] 1

CN(C)CCOC(c1ccccc1)c1ccccc1 [Diphenhydramine hydrochloride]
inactive: [1] 0.993 | Shigella flexneri 0.976 | Vibrio cholerae 0.976 | [2] 0.969 | P. vulgatus RND KO 1.01 | P. vulgatus WT 1 | [3] 0.981 | [4] 1

C#CCN(C)CCCOc1ccc(Cl)cc1Cl [Clorgyline hydrochloride]
active: Vibrio cholerae 0.862
inactive: [1] 0.966 | Shigella flexneri 0.955 | [2] 0.994 | P. vulgatus RND KO 0.999 | P. vulgatus WT 1.01 | [3] 0.976 | [4] 0.93

— the supplement of paper PMC12350171
